Compound activity as filed in PubChem.
Shown are actives, neighbours in structure and some others; about 19% of the full set was active somewhere.
HT1080 IDH1KD tx = kills HT-1080 cells with IDH1 knockdown; HT-1080 IDH1 knockdown viability, ATP luminescence, 48 h; Potency, µM (highest dose often 46.1 µM), for inactives: at the top dose activity, negative = toxicity, actives largely listed as cytotoxic; 360,000 compounds, 2% hits;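 note: 0% = DMSO wells and -100% = cell-free medium wells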
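CellTiter-Glo luminescence after 48 h compound exposure at 37 degrees C of IDH1-knockdown HT-1080 cells in 5% FBS RPMI. %Activity scaled between DMSO wells and cell-free media wells, with curves fitted and assigned curve classes.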
DT40 TDP1 CPT = growth inhibition of DT40 Tdp1-/-;hTDP1 cells with camptothecin (screen for TDP1 inhibitors); 420,000 compounds, 12% hits; chicken DT40 Tdp1-/-;hTDP1 cells + 20 nM CPT, ATP luminescence, 48 h; AID 686979; Potency, µM (top dose mostly 46.2 µM), without a hit: at the highest dose activity change, negative = growth inhibition, hits mostly inhibitors; note: nearly all actives have a fitted effect of over 55% in size
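Chicken DT40 Tdp1-/- cells complemented with human TDP1, 400 cells/well, exposed to compounds plus 20 nM camptothecin for at least 48 h at 37 C; viability read as ATP content by CellTiter-Glo luminescence.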
KB-3-1 cytotox = kills parental KB-3-1 adenocarcinoma cells; KB-3-1 viability, CellTiter-Glo ATP luminescence, 72 h; Potency, µM (doses to about 46.1 µM), actives largely listed as cytotoxic; 400,000 compounds, 1.4% hits; note: nearly all actives have a fitted effect of over 60% in size
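Parental KB-3-1 viability, qHTS format: 72 h compound exposure, 37 °C; CellTiter-Glo; media-only wells and DMSO plates as controls; concentration-effect fits on corrected data.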
KB-V1 MDR tox = kills drug-selected multidrug resistant KB-V1 cells. Potency, µM (doses to about 46.1 µM), usual class: cytotoxic. 400,000 compounds, 3.4% hits. KB-V1 MDR cells viability, CellTiter-Glo, 72 h; note: nearly all actives have a fitted effect of over 60% in size
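In this primary screen, KB-V1 cells overexpressing P-gp are incubated with library compounds (lowest to highest concentration) for 72 h at 37 degrees C before a luminescent ATP viability read.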
DT40 TDP1 no CPT = qHTS for Inhibitors of human tyrosyl-DNA phosphodiesterase 1 (TDP1): qHTS in cells in absence of CPT. DT40 Tdp1-/- hTDP1 cells, no CPT, ATP luminescence, 48 h. Potency, µM (highest dose often 46.2 µM), without a hit: at the highest dose activity change, negative = growth inhibition, hits mostly inhibitors. 420,000 compounds, 15% hits; note: nearly all actives have a fitted effect of over 55% in size
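A cellular qHTS used chicken DT40 cells lacking endogenous Tdp1 but carrying stably transfected human TDP1. Compounds were applied without camptothecin, and cell growth kinetics were judged by ATP-dependent luminescence after ≥48 hr.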
HT1080NT lethal = kills 2HG-producing HT-1080-NT fibrosarcoma cells | 360,000 compounds, 1.6% hits | Potency, µM (titrated, usually from 46.1 µM), without a hit: top-dose activity, negative = less viability, most hits filed as cytotoxic | AID 686970 | HT-1080-NT fibrosarcoma viability, CellTiter-Glo ATP luminescence, 48 h;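 note: NT is the 2HG producing partner of a matched IDH1 knockdown line; 0% = DMSO-treated cells and -100% = media-only wells without cells; nearly all actives have a fitted effect of over 55% in size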
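Toxicity toward the 2HG-producing NT line was scored as %Activity, normalised to DMSO and no-cell wells, from CellTiter-Glo luminescence after 48 hours' treatment.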
Starred values were filed as active, the others as inactive; [ ] = remark or other dose. Calls come from the whole dose curve; as a rule, active = well fitted curve in the direction sought with a large enough effect; inconclusive = small, poorly fitted or top-dose-only effect, or another doubt; inactive = no such curve, though single readings can be large; an effect the other way counts as inactive or inconclusive. Unless noted, % is set by controls: 0 for no effect and ±100 for the full control effect; potency is the fitted concentration of half-maximal effect.

Screening O=C(CSc1nnc(-c2ccccc2Cl)n1Cc1ccco1)Nc1ccc2c(c1)OCCO2 returned HT1080 IDH1KD tx -4%, DT40 TDP1 CPT -22%, KB-3-1 cytotox inactive, KB-V1 MDR tox inactive, DT40 TDP1 no CPT inconclusive and HT1080NT lethal -5%.
`COC(=O)C1CCN(Cc2ccc3c(c2)CN(C(=O)c2ccc(-n4cnnn4)cc2)CCO3)CC1` gave DT40 TDP1 CPT 0%[9.04 µM] and DT40 TDP1 no CPT -7%.
`O=C(NCc1nnnn1-c1ccc(F)cc1)c1cc2ccccc2o1` gave HT1080 IDH1KD tx 0%, DT40 TDP1 CPT -15%, KB-3-1 cytotox inactive, KB-V1 MDR tox inactive, DT40 TDP1 no CPT 0% and HT1080NT lethal 1%.
`CCN1C(=O)C2(C(C#N)=C(N)Oc3n[nH]c(C(C)C)c32)c2ccccc21` (stereo not drawn) gave HT1080 IDH1KD tx -1%, DT40 TDP1 CPT -24%, KB-3-1 cytotox inactive, KB-V1 MDR tox inactive, DT40 TDP1 no CPT -27% and HT1080NT lethal 0%.
Screening Oc1ccc(NC(=S)N=Nc2c(O)[nH]c3ccc(Br)cc23)cc1 returned HT1080 IDH1KD tx 21µM*, DT40 TDP1 CPT -78%, KB-3-1 cytotox inactive, KB-V1 MDR tox inconclusive, DT40 TDP1 no CPT 23µM* and HT1080NT lethal inconclusive.
Cc1ccc(-c2nc3nc(C)cc(Nc4ccccc4O)n3n2)cc1 was read as KB-3-1 cytotox inactive and KB-V1 MDR tox inconclusive.
For CCCCn1cc(S(=O)(=O)c2ccc(C)c(C)c2)c(=O)c2cc(F)c(N3CCN(C)CC3)cc21 the results were DT40 TDP1 CPT -4%, KB-3-1 cytotox inactive, KB-V1 MDR tox inactive and DT40 TDP1 no CPT inconclusive.
For CCOC(=O)c1ccc(Nc2cc(C)nc(-c3ccccc3)n2)cc1 the results were HT1080 IDH1KD tx 18µM*, DT40 TDP1 CPT 4.6µM*, KB-3-1 cytotox inactive, KB-V1 MDR tox inconclusive, DT40 TDP1 no CPT 5.2µM* and HT1080NT lethal 16µM*.
For O=C(CSc1nnc(SCc2ccccc2)s1)N/N=C/c1c(Cl)cccc1Cl the results were HT1080 IDH1KD tx -10%, DT40 TDP1 CPT inconclusive, KB-3-1 cytotox inactive, KB-V1 MDR tox inconclusive, DT40 TDP1 no CPT inconclusive and HT1080NT lethal -5%.
Screening CC(c1nc2ccccc2[nH]1)n1c(=O)c(-c2cccnc2)nc2ccccc21 (stereo not drawn) returned HT1080 IDH1KD tx 25%, DT40 TDP1 CPT 23µM*, KB-3-1 cytotox inconclusive, KB-V1 MDR tox inactive, DT40 TDP1 no CPT inconclusive and HT1080NT lethal 5%.
COC(=O)c1ccc(OC)c(CSc2nnc(COc3ccccc3)o2)c1 was read as HT1080 IDH1KD tx inconclusive, DT40 TDP1 CPT inconclusive, KB-3-1 cytotox inactive, KB-V1 MDR tox 21µM*, DT40 TDP1 no CPT inconclusive and HT1080NT lethal -2%.
COc1cc(C(=O)Nc2cccc(-c3nc4cc(C)ccc4o3)c2)cc(OC)c1OC was read as HT1080 IDH1KD tx -3%, DT40 TDP1 CPT 23µM*, KB-3-1 cytotox inactive, KB-V1 MDR tox inactive, DT40 TDP1 no CPT inconclusive and HT1080NT lethal -7%.
`CC(C)(C)c1ccc(C(=O)NCC(=O)OCC(=O)c2ccc3c(c2)-c2ccccc2C3)cc1` gave HT1080 IDH1KD tx 14%, DT40 TDP1 CPT 8%, KB-3-1 cytotox inactive, KB-V1 MDR tox inconclusive, DT40 TDP1 no CPT -28% and HT1080NT lethal 9%.
Screening CC(C)(C)N(Cc1ccccc1)C(=O)COC(=O)C1CC(=O)N(Cc2ccccc2)C1 (stereo not drawn) returned HT1080 IDH1KD tx -19%, DT40 TDP1 CPT inconclusive, KB-3-1 cytotox inactive, KB-V1 MDR tox inactive, DT40 TDP1 no CPT inconclusive and HT1080NT lethal -17%.
Cc1cccc(N(C)c2nc3ccc(C)cc3n3cnnc23)c1 was read as DT40 TDP1 CPT inconclusive, KB-3-1 cytotox inactive, KB-V1 MDR tox inactive and DT40 TDP1 no CPT 16µM*.
Screening COc1ccccc1Nc1nn2c(=O)c3ccc(C(=O)Nc4ccc(F)cc4)cc3nc2s1 returned DT40 TDP1 CPT 2.6µM*, KB-3-1 cytotox inactive, KB-V1 MDR tox inconclusive and DT40 TDP1 no CPT 5.8µM*.
For CN(C)N1C(=O)/C(=C/c2ccco2)SC1=Nc1ccccc1 the results were HT1080 IDH1KD tx -4%, DT40 TDP1 CPT -26%, KB-3-1 cytotox inactive, KB-V1 MDR tox inactive, DT40 TDP1 no CPT inconclusive and HT1080NT lethal 0%.
For COc1ccccc1S(=O)(=O)Cc1ccc(C(=O)N2CCN(c3cc(Cl)ccc3C)CC2)o1 the results were DT40 TDP1 CPT inconclusive, KB-3-1 cytotox inconclusive, KB-V1 MDR tox 18µM* and DT40 TDP1 no CPT 8.2µM*.
Screening CC(=O)C1=C(c2ccc(F)cc2)N(C(C)=O)n2c(nnc2C2CCCCC2)S1 returned DT40 TDP1 CPT inconclusive and DT40 TDP1 no CPT 23µM*.
`COc1ccc2c(c1)c1c(c(=O)n(-c3ccccc3C)c(=O)n1CC(=O)Nc1c(C)cccc1C)n2C` gave DT40 TDP1 CPT 7.3µM*, KB-3-1 cytotox inactive, KB-V1 MDR tox inactive and DT40 TDP1 no CPT 9.2µM*.
`CCCCN1CC(c2nc3ccccc3n2CCCCOc2cccc(C)c2C)CC1=O` (stereo not drawn) gave DT40 TDP1 CPT inconclusive, KB-3-1 cytotox inactive, KB-V1 MDR tox 18µM* and DT40 TDP1 no CPT 21µM*.
`O=C(NCc1ccccc1)c1csc2c1CCCCC2` gave HT1080 IDH1KD tx 6%, DT40 TDP1 CPT -13%, KB-3-1 cytotox inactive, KB-V1 MDR tox inactive, DT40 TDP1 no CPT -14% and HT1080NT lethal 0%.
For O=C(NC(=S)Nc1ccccn1)c1ccc(-c2ccccc2)cc1 the results were HT1080 IDH1KD tx -21%, DT40 TDP1 CPT 21µM*, KB-3-1 cytotox inactive, KB-V1 MDR tox inactive, DT40 TDP1 no CPT 18µM* and HT1080NT lethal -11%.
`CC(=O)N1CCN(C(=O)c2cc3ccccc3o2)CC1` gave HT1080 IDH1KD tx 7%, DT40 TDP1 CPT 7%, KB-3-1 cytotox inactive, KB-V1 MDR tox inconclusive, DT40 TDP1 no CPT -11% and HT1080NT lethal 11%.
